From PubChem BioAssay AID2797 (The Scripps Research Institute Molecular Screening Center, 2010) come the findings set out here.

Out of some 320,000 compounds screened, about 820 (0.26%) were called active.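 The calls were made as follows: active = activation above the mean activation of all tested compounds plus 3 SD, per screening run (cut at about 20% in these data); inactive = the rest.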 The sample as a whole holds a higher share of actives than the screen did.

The target of this assay is Vasopressin V1a receptor (Homo sapiens) (UniProt P37288). The assay can be described thus: agonists of human V1a receptor, primary screen, counter-screen for OXTR agonist project, fluorescence, CHO-V1R cells (AID 2797).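 Also: signal is peak over basal fluorescence ratio across a 100 second FLIPR read.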 To be noted: Fluo-8 calcium fluorescence, agonist mode, at 3 µM, hits give high values, 0% DMSO, 100% 3 nM vasopressin. For orientation: Counterscreens check selectivity or assay interference.
Vasopressin V1a receptor (Homo sapiens), sequence (P37288 whole entry, looked up): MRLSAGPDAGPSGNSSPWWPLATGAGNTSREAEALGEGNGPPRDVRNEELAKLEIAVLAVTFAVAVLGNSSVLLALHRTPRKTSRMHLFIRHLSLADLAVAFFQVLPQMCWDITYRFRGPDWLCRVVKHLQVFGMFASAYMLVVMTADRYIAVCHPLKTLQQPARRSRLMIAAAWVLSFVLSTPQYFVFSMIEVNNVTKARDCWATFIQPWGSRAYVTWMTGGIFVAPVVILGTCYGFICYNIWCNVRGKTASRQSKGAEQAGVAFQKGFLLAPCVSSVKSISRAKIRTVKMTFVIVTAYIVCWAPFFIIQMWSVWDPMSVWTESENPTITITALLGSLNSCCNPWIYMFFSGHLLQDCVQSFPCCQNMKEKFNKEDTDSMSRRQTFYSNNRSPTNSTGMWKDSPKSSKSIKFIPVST
Consider `O=C(NCCc1nnc2ccc(SCC(=O)N3CCOCC3)nn12)c1ccccc1`, for which the activation was -0.68% (inactive).
As for `CCOC(=O)c1c(NC(=O)CSc2nnc(CNc3ccc(C)cc3C)o2)sc(C)c1C`, the activation is 0.01% (inactive).
`COc1ccc(C(=O)NNC(=S)NC(=O)c2ccccc2)cc1`: the activation was 60% (active).
Regarding `O=C(CN1CCN(c2cccc(Cl)c2)CC1)Nc1ccc(S(=O)(=O)N2CCOCC2)cc1`, the activation is 26.1% (active).
The same measure for `CCCN(CCC)CCCNC(=O)CNC(=O)c1nn(-c2ccc(OC)cc2)c(=O)c2ccccc12`: 2.99% (inactive).
With `O=C(O)c1ccc2c3c(cccc13)C(=O)N(OS(=O)(=O)c1ccccc1)C2=O`, the activation is 0.24% (inactive).
Turning to `CCS(=O)(=O)c1ccc(O)c(NC(=O)COc2ccc(Cl)cc2)c1`, the activation is 3.1% (inactive).
The same measure for `Cc1ccc(S(=O)(=O)NCCC(=O)NNC(=O)C2COc3ccccc3O2)cc1` (configuration not stated): -0.1% (inactive); for `Cc1cc(C)nc(NS(=O)(=O)c2ccc(N3C(=O)C4CCCCC4C3=O)cc2)n1` (configuration not stated): 1.65% (inactive); for `CCCCCCn1cc(C(=O)O)c(=O)c2cc(F)c(N3CCCCC3)cc21`: 1% (inactive).
For `CCCc1ccc(C(=O)[C@@H]2[C@@H](C(C)=O)N3c4ccc(F)cc4C=C[C@@H]3[C@@]23C(=O)Nc2ccccc23)cc1`, the activation is -0.96% (inactive).
For `c1ccc(-c2cc3c(NCC4COc5ccccc5O4)ncnc3s2)cc1` (configuration not stated), the activation was 1.35% (inactive).
The same measure for `Cn1c2ccccc2c(=O)c2c(=O)n(Cc3ccco3)c(COc3ccccc3)nc21`: 2.23% (inactive); for `COc1ccc([C@H]2CC(=O)C=C(c3ccc(OC(F)(F)F)cc3)C2)cc1OC`: 1.96% (inactive); for `CCCc1ccc(OCC(=O)NNC(=S)NC(=O)c2ccco2)cc1`: 19.5% (inactive).
Turning to `O=C(C[n+]1ccc2c(c1)nnn2-c1ccccc1)c1ccc(Cl)cc1`, the activation is -1.54% (inactive).
The same measure for `CCNC(=O)COc1cc(C)c(Br)c(C)c1`: 2% (inactive); for `Cc1ccccc1NC(=S)NC(=O)Cc1ccc(Cl)cc1`: 26.2% (active); for `CCN1CCN(c2sc(S(C)(=O)=O)nc2S(=O)(=O)c2ccc(Cl)cc2)CC1`: 0.09% (inactive).
Turning to `Cc1nc(C(=O)Nc2ccc(Cl)cc2)sc1C1(C)CC(c2ccccc2)=NO1` (configuration not stated), the activation is 1.86% (inactive).
`CCN(CC)C(CNC(=O)CSc1nnnn1-c1cccc(F)c1)c1ccco1` (configuration not stated): the activation is -0.26% (inactive).
For `CN(C)c1ccc(C=C2C(=O)OC3(CCCC3)OC2=O)cc1`, the activation is 2.02% (inactive).
On to `COc1ccc(C2CC(c3cccs3)Nc3nnnn32)cc1` (configuration not stated), for which the activation was 1.36% (inactive).
As to `O=C(c1ccc(Br)o1)N(c1ccccn1)C1CCCCC1`, the activation is -0.71% (inactive).
For `Cc1cc(C(=O)CC#N)c(C)n1-c1c(C)n(C)n(-c2ccccc2)c1=O`, the activation is 1.66% (inactive).
The same measure for `N#CCN(C(=O)COC(=O)C1CC2CCCC(C1)C2=O)c1ccccc1` (configuration not stated): -0.11% (inactive); for `O=C(CCCN=C1NS(=O)(=O)c2ccccc21)OCC(=O)c1ccc(F)c(F)c1`: 22.6% (active).
The same measure for `Cc1ccc(OCCNC(=O)CNC(=O)c2ccc(C)c(C)c2)cc1`: -0.83% (inactive); for `O=C1Nc2ccccc2/C1=C/c1ccnc2ccccc12`: 3.16% (inactive).
The same measure for `Brc1ccc(C2=CC(c3ccco3)n3ncnc3N2)cc1` (configuration not stated): 9.25% (inactive); for `Cc1ccc(NC(=O)CSc2nn3c(=O)c(C)nnc3s2)cc1Cl`: 0.31% (inactive).
Turning to `COc1ccc(C2C(C#N)=C(N)N(c3ncn[nH]3)C3=C2C(=O)CCC3)cc1` (configuration not stated), the activation was 1.11% (inactive).
For `COCCCNC(=S)NCCNc1nc2cc(C)c(C)cc2cc1C#N`, the activation is -0.33% (inactive).
The same measure for `CCNC(=S)NNC(=O)Cc1ccccc1`: -0.19% (inactive); for `CC1CCN(CC(O)COc2ccc(C(=O)c3ccccc3)cc2)CC1` (configuration not stated): 1.88% (inactive); for `S=c1nccc(-c2cc(Cl)sc2Cl)[nH]1`: 0.23% (inactive).
The same measure for `c1ccc2c(c1)OCC(CNc1ncnc3nc[nH]c13)O2` (configuration not stated): 102% (active); for `Cc1ccc(C(=O)Oc2ccc(C(=S)N3CCOCC3)cc2)cc1`: 1.56% (inactive).
For the compound `CCC(C(=O)Nc1ccc(C(C)C)cc1)c1ccccc1` (configuration not stated), the activation was 40.7% (active).
As to `Cc1cc(NC(=O)CCC(=O)N(CC(=O)NCC2CCCO2)c2ccccc2)no1` (configuration not stated), the activation is -0.14% (inactive).
Regarding `CCSc1nc(C)c(CCOc2cccc(C)c2)c(=O)[nH]1`, the activation was -0.28% (inactive).
`C=CCSc1nc2c(c(=O)[nH]c(=O)n2C)n1Cc1ccccc1`: the activation was 0.69% (inactive).
The same measure for `COc1ccc(F)cc1S(=O)(=O)N1CCCCC1`: 0.03% (inactive); for `COc1ccc(C(=O)C2CCCN(Cc3cccn3-c3ccccn3)C2)c(C)c1` (configuration not stated): 8% (inactive).
With `COc1cc(NC(=O)COC(=O)c2cc(S(=O)(=O)N3CCOCC3)ccc2F)cc(OC)c1`, the activation is 1.44% (inactive).
The same measure for `COc1ccc(OC)c(NC(=O)COC(=O)Cc2ccsc2)c1`: -0.12% (inactive); for `COc1cc(OC)c(-n2cc(-c3ccc(Cl)cc3)[nH]c2=O)cc1Cl`: 38.5% (active).
For `O=C(CCc1[nH]c2ccccc2c1Sc1ccccc1)N(CCO)CCO`, the activation is 0.05% (inactive).
On to `COCCCNC(=S)NC(=O)c1ccccc1`, for which the activation is 1.26% (inactive).
Turning to `NC(=O)c1cc2ccccc2o/c1=N/NC(=O)c1cccc(F)c1`, the activation is 1.54% (inactive).
Turning to `COc1ccc(C(=O)NC(=S)NNC(=O)CCc2ccccc2)cc1`, the activation is 37.5% (active).
On to `NS(=O)(=O)c1ccc(NC(=O)COC(=O)C2(c3ccc(F)cc3)CCCC2)cc1`, for which the activation was 10.2% (inactive).
As for `O=C(O)C1CCCN1C1=NS(=O)(=O)c2ccccc21` (configuration not stated), the activation is -0.02% (inactive).
As to `CCN1/C(=C\c2ccc3ccccc3[n+]2CC)Sc2cc(C)ccc21`, the activation was 20.7% (active).
The same measure for `Cc1ccc(NC(=S)NC(=O)c2ccc(-c3ccccc3)cc2)cc1`: 0.62% (inactive); for `Cc1ccc(N(C(=O)c2snc(C(N)=O)c2N)C(C(=O)NCC2CCCO2)c2c[nH]c3ccccc23)cc1` (configuration not stated): 2.4% (inactive); for `CN1/C(=C\C=C2\N=C(c3ccc(F)cc3)OC2=O)C(C)(C)c2ccccc21`: 2.99% (inactive).
The same measure for `O=C(N1CCCC1)C12CC3CC(C1)CC(C(=O)N1CCCC1)(C3)C2`: -0.17% (inactive).
For the compound `O=C(/C=C/c1ccc(OCc2c(F)cccc2Cl)cc1)N1CCOCC1`, the activation was 2.69% (inactive).
The same measure for `CC(C)(C)c1ccc(/C=C/C(=O)Nc2ncccn2)cc1`: -0.18% (inactive); for `O=C(NNC(=O)c1ccccc1[N+](=O)[O-])Nc1ccccc1C(F)(F)F`: 0.06% (inactive).
The same measure for `Cc1ccc(C)c(CN2CCC(CNC(=O)Nc3ccc(C)c(F)c3)CC2)c1`: 4.31% (inactive); for `O=c1c2cc(Br)ccc2nc(-c2cccc(Cl)c2)n1O`: 39% (active).
The same measure for `Cc1onc(-c2c(Cl)cccc2Cl)c1C(=O)NNC(=O)c1c(-c2c(Cl)cccc2Cl)noc1C`: 0.81% (inactive).
For `CC(C)(C)S(=O)(=O)c1ccccc1-c1noc(-c2ccccc2)c1C(N)=O`, the activation was 0.13% (inactive).
As for `COc1ccc(/C(N)=N/OC(=O)CCCc2ccccc2)cc1`, the activation was -0.46% (inactive).
The same measure for `CCC(C)(C)C1CCC(=NNC(=O)c2ccc(Br)o2)CC1` (configuration not stated): 0.08% (inactive); for `CCN1CCN(C(=O)CN(C)S(=O)(=O)c2ccc3ccccc3c2)CC1`: 0.47% (inactive).
The same measure for `CC(C)C(=O)Nc1cccc(NC(=S)NC(=O)C(c2ccccc2)c2ccccc2)c1`: 6.96% (inactive).
On to `CCOc1ccc(Cn2nnc(C(=O)NCc3ccccc3)c2N)cc1`, for which the activation is 27.1% (active).
The same measure for `COc1cccc2cc(C(N)=O)/c(=N\NC(=O)c3ccccc3)oc12`: 1.9% (inactive); for `O=C(/C=C/c1ccc2c(c1)OCCO2)c1ccc(O)cc1`: 1.07% (inactive).
For `CCOC(=O)N1CCC(O)(c2cc(C)c(C)cc2C)CC1`, the activation was 0.01% (inactive).
For `C=CCOCCN(C)C1=NS(=O)(=O)c2ccccc21`, the activation is -0.21% (inactive).
For the compound `CC(c1ccco1)N(C(=O)Nc1ccccc1)C1CCCCC1` (configuration not stated), the activation was -0.6% (inactive).
The same measure for `S=C(NCC1COc2ccccc2O1)Nc1ccc(Br)cc1` (configuration not stated): 5.7% (inactive); for `COc1cc(/C=C2/SC(=S)N(Cc3ccccc3)C2=O)cc(OC)c1O`: 15.3% (inactive); for `Cc1cccn2c(=O)c(/C=C(\C#N)C(N)=O)c(N3CCCCCC3)nc12`: -0.28% (inactive).
The same measure for `O=C(/C=C(O)/C=C/c1ccc(O)cc1)/C=C/c1ccc(O)cc1`: 76.2% (active).
On to `CC/C(=N\NC(=O)c1ccccc1Cl)c1ccc(Br)s1`, for which the activation is 0.56% (inactive).
In the case of `CCCc1nc2c(c(=O)c3ccccc3n2C)c(=O)n1C1CCCCCC1`, the activation is 86.8% (active).
Take `OCCN(Cc1ccccc1)Cc1ccc(Cl)cc1`: the activation was 0.58% (inactive).
The same measure for `Cc1cccc(CN2CCC(CNC(=O)Nc3ccc(F)c(Cl)c3)CC2)c1`: 26.4% (active).
The same measure for `Cc1cc(C)nc(SC(C)C(=O)N/N=C/c2cccs2)n1` (configuration not stated): 0.12% (inactive); for `COCC(=O)N1CCc2ccc(NC(=O)c3ccccc3Cl)cc2C1`: 1.09% (inactive); for `CN1C(=O)c2cccc3c(N)ccc(c23)C1=O`: 133% (active).
On to `Cc1nn(C)cc1C(=O)c1ccccc1`, for which the activation was 0.77% (inactive).
As for `Cc1cc(C)cc(OCC(=O)NC(C)c2ccccc2)c1` (configuration not stated), the activation is -1.15% (inactive).
As to `O=C(OCCN=C1NS(=O)(=O)c2ccccc21)c1cccc([N+](=O)[O-])c1`, the activation is 3.94% (inactive).
For the compound `Cc1ccc(C(=O)Nc2sc(Cc3ccc4c(c3)OCO4)c(C)c2C(N)=O)cc1`, the activation was -0.01% (inactive).
Turning to `Cc1cccc(C(=O)OC(C)CN2CCCC2)c1` (configuration not stated), the activation is -0.62% (inactive).
The same measure for `Cc1ccc(O)c(NC(=S)NC(=O)COc2ccc(Br)cc2)c1`: 56% (active); for `COc1cc(NS(=O)(=O)c2ccc(NC(=S)NC(=O)c3ccccc3)cc2)nc(OC)n1`: -0.14% (inactive).
The same measure for `CCOC(=O)C1=C(CC)Nc2ccccc2N=C1NC(=O)c1cccc(S(=O)(=O)N2CCCC2)c1`: -0.11% (inactive); for `COCC1CCN(C(=O)CCc2nnc(C3(c4ccc(Cl)cc4)CCC3)o2)C1` (configuration not stated): -0.39% (inactive).
As for `CCn1c(C(C)C)n[nH]c1=S`, the activation is 0.69% (inactive).
The same measure for `Cc1cc(NC(=O)CCN2CCN(Cc3ccccc3)CC2)ccc1Br`: 26.5% (active).
